molecular target: Histone H2B type 1-L (UniProt Q99880); experiment: cross-link between two proteins; cross-linking mass spectrometry

Listed as a hit, yes:
Small ribosomal subunit protein eS8, P62241
Large ribosomal subunit protein eL6, Q02878
Large ribosomal subunit protein uL18, P46777
